Results taken from PubChem BioAssay AID1347146 (National Center for Advancing Translational Sciences (NCATS), 2019).
Results filed as inconclusive are left out. Where a call stands in place of a potency, no number is given. Calls of active or inactive are those of the source. The call rests on the fitted dose curve; in most records, active means well fitted inhibition curve with a large enough effect; inconclusive means small, poorly fitted or top-dose-only effect; inactive means no such curve, though single readings can be large or run the other way.
Potency means the concentration at half of the fitted maximal effect.

Each molecule was assayed against Nicotinamide N-methyltransferase (Homo sapiens) (UniProt P40261) (assay: qHTS Assay for Inhibitors of N-terminal methyltransferase 1 (NTMT1): NNMT MTaseGlo counterscreen assay). Conditions: NNMT enzyme, MTase-Glo luminescence counterscreen; series mostly up to 57.1 µM.
Nicotinamide N-methyltransferase (Homo sapiens), sequence (P40261 whole entry, looked up): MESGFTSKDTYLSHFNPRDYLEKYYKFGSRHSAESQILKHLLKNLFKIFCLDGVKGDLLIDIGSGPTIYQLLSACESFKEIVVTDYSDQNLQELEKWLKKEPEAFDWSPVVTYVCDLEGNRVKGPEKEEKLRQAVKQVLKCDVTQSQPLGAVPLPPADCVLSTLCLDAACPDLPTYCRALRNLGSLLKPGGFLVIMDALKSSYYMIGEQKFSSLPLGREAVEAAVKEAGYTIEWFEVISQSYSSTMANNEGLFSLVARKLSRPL
Procedure, shortened: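 Luminescent MTase-Glo read-out of SAH from nicotinamide methylation: 1 µM nicotinamide, 100 µM SAM, 125 nM NNMT, 30 min RT after ~15 min compound preincubation. Values normalized to no-enzyme/DMSO controls, Hill-fitted.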
`CC[n+]1c(/C=C/C=C2/N(C)c3ccccc3C2(C)C)sc2ccccc21` was tested, and the Potency was 15.8 µM (active). For `C[C@]12C[C@H](O)[C@H]3[C@@H](CCC4=CC(=O)CC[C@@]43C)[C@@H]1CC[C@@H]2C(=O)CO`, the Potency was “inactive”. In the case of `Cc1c(OCC(F)(F)F)ccnc1CS(=O)c1nc2ccccc2[nH]1` (centres undefined), the Potency is reported as “inactive”. For `Cc1nn(-c2ccccc2)c(C)c1/C=N/N1CCN(Cc2ccccc2)CC1`, the Potency was “inactive”. For `Oc1ccccc1O`, the Potency was “inactive”. With `CC(C)NCC(O)c1ccc(O)c(O)c1` (centres undefined) the Potency was “inactive”. With `COc1cc2c(NC3CCN(C(C)C)CC3)nc(N3CCCN(c4ccccc4)CC3)nc2cc1OCCCN1CCCC1` the Potency was “inactive”. In the case of `N.N.N.N.N.N.N.N.N.N.N.N.N.N.O.O.[Ru+4].[Ru+5].[Ru+5]`, the Potency is reported as “inactive”. For `OC[C@H]1O[C@@H](n2cnc3c(NCc4ccco4)ncnc32)[C@H](O)[C@@H]1O`, the Potency was “inactive”. For `Cc1cccc(/C=C/c2ccccc2)n1`, the Potency was “inactive”. With `Brc1c(NC2=NCCN2)ccc2nccnc12` the Potency was “inactive”. With `CN(C)c1ccc(/C=C2\C(=O)Nc3ccccc32)cc1` the Potency was 10 µM (active). For `CC(C)NC[C@H](O)c1ccc(O)c(O)c1`, the Potency was “inactive”. With `O=c1c(O)c(-c2ccc(O)c(O)c2)oc2cc(O)cc(O)c12` the Potency was “inactive”. With `Cc1cc(C)c(/C=C2\C(=O)Nc3ccccc32)[nH]1` the Potency was “inactive”. With `CCCCNc1ccc(C(=O)OCCN(C)C)cc1` the Potency was “inactive”. With `Cc1ccc(S(=O)(=O)/C=C/C#N)cc1` the Potency was 15.8 µM (active). For `N#C/C(=C\c1ccc(O)c(O)c1)C(=O)Nc1ccccc1`, the Potency was “inactive”. With `COc1cc2nc(N3CCOCC3)nc(NC(C)C)c2cc1OC` the Potency was “inactive”.
